The results in this text go back to PubChem BioAssay AID1626 (SRMLSC, 2009).

In all, about 220,000 compounds went through this assay and about 2,000 (0.91%) were called active. About 2% were inconclusive and are not listed. The list is a sample of the results. Potency and affinity values are given separately. A number with no mark means an inactive call. Cut-off read from the data, not from the text of the source: inconclusive = inhibition above about 80% without an active follow-up result; inactive = below that; test concentration not stated here.

The assay in a line: M. tuberculosis H37Rv growth inhibitors, H37Rv strain (AID 1626).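 Note: bacteria incubated seven days before Alamar blue readout; 0% = bacteria only wells and 100% = bacteria with antibiotic wells.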 To be noted: active compounds read high, concentration not given here.
A word on the inhibition: it is the drop in the measured response relative to a control, in per cent. Consider `Cc1ccc(NC(=O)/C=C\C(=O)NCC(=O)O)cc1`, for which the inhibition was -2.38%.
In the case of `COC(=O)C1=C(C(=O)OC)[C@@H]2Nc3ccccc3[C@@]23C[C@@H](C(=O)OC)N(C(=O)c2ccco2)C3=N1` it was -1.72%; in that of `O=C(NCc1cn(-c2ccccc2)nc1-c1ccccc1)c1cccc([N+](=O)[O-])c1`, 10.1%; in that of `O=C(NCc1cn(-c2ccccc2)nc1-c1ccccc1)c1ccc([N+](=O)[O-])cc1`, -4%.
As for `O=C(NCc1ccco1)c1cc([N+](=O)[O-])ccc1Cl`, the inhibition is -6.78%.
In the case of `Cc1ccc(C(=O)NCc2ccco2)cc1[N+](=O)[O-]`, the inhibition is 0.79%.
In the case of `CCOc1ccc(-c2cnc(N)n2C)cc1` it was 5.53%; in that of `Cc1ccc(CSCCNC(=O)CN(c2cccc([N+](=O)[O-])c2)S(C)(=O)=O)cc1`, 0.16%; in that of `Cc1noc(C)c1COC(=O)C1(c2cccc(F)c2)CCCC1`, 5.81%.
For `CCOC(=O)CC(=O)CSc1ncnc2c1nnn2-c1ccc(OC)cc1`, the inhibition was 0.52%.
As for `COC(=O)c1cccc(COC(=O)c2cccnc2SC)c1`, the figure is 5.06%; as for `Cc1nn(C)c2ncc(C(N)=O)c(Oc3ccc(Cl)cc3)c12`, -11.3%.
For the compound `Cc1nc(-c2ccc(Cl)cc2)sc1C1(C)CC(c2cccc([N+](=O)[O-])c2)=NO1` (stereo unspecified), the inhibition was -8.66%.
As for `Cc1ccccc1CN(c1ccc(C(=O)NCc2cccnc2)cc1)S(C)(=O)=O`, the figure is -13.5%; as for `Cc1ccc(SCC(=O)Nc2ccc(S(=O)(=O)Nc3nccs3)cc2)cc1`, 13.6%; as for `c1ccc(-c2cn(-c3ccccc3)c3ncnc(NCCCN4CCOCC4)c23)cc1`, 1.78%.
As for `Fc1ccc(-n2cc(-c3ccccc3)c3c(NN4CCOCC4)ncnc32)cc1`, the figure is -8.02%.
In the case of `CCN=C(N/N=C/c1ccc([N+](=O)[O-])cc1)SC`, the inhibition is -6.2%.
With `O=C(CNc1ccccc1C(=O)O)c1ccccc1`, the inhibition is -10.8%.
In the case of `Cc1ccc(NC(=O)C/C(N)=N/O)cc1C` it was 72.6%.
As for `Cc1ccc(S(=O)(=O)N(C)Cc2ccc(C(=O)NN=C3C4CC5CC(C4)CC3C5)cc2)cc1`, the figure is -4.86%.
In the case of `Nc1cc(N)cc(-c2nc3ccccc3o2)c1`, the inhibition is 53%.
As for `Nc1nc(-c2cc3ccccc3o2)cs1`, the figure is 3.5%.
Turning to `CNc1ccccc1C(C)(C)c1cc(-c2cccc(OC)c2)no1`, the inhibition was 3.34%.
Take `Cn1/c(=N\NC(=O)C2CCCCC2)sc2ccccc21`: the inhibition is 4.34%.
As for `CCOC(=O)c1c(C)n(C)c2ccc(OC(C)=O)cc12`, the figure is -1.73%; as for `CCOC(=O)c1c(C)n(C)c2ccc(OCC(N)=O)cc12`, 0.2%; as for `Cc1nn(C)c(C(=O)N/N=C/c2ccccc2)c1[N+](=O)[O-]`, -7.25%.
In the case of `COc1ccc(-n2c(SC3CCOC3=O)nc3ccccc3c2=O)cc1Cl` (stereo unspecified), the inhibition is 5.75%.
As for `CN1CCN(c2ccc(NC(=O)COc3ccccc3Cl)cc2)CC1`, the figure is 6.62%.
Consider `COc1cccc(C(C(=O)NC2CCCC2)N(Cc2ccccc2OC)C(=O)c2ccco2)c1` (stereo unspecified), for which the inhibition is 2.53%.
As for `COc1ccc(Nc2oc(COc3ccc(OC)cc3)nc2C#N)cc1`, the figure is -0.92%.
As for `COc1ccccc1/C=C/C(=O)NCc1ccccn1`, the figure is -4.28%; as for `CN(C(=O)Oc1cccc2cccnc12)c1ccccc1`, 1.95%.
On to `Cc1ccc2cccc(OC(=O)/C=C\c3ccccc3)c2n1`, for which the inhibition was -1.17%.
As for `COc1ccccc1/C=C/C(C)=O`, the figure is -0.82%; as for `CCCNS(=O)(=O)c1ccc(NC(=O)Cc2cccs2)cc1`, 5.56%.
In the case of `C/C=C/c1ccc(OCCCCOc2ccccc2C(C)=O)c(OC)c1` it was 6.35%; in that of `Brc1cccc(OCCOCCn2ccnc2)c1`, 4.09%; in that of `O=C(NCCN1CCc2ccccc2C1)C1CCN(S(=O)(=O)N2CCC3(CC2)OCCO3)CC1`, -3%.
In the case of `O=C(NCc1ccco1)c1ccccc1-c1ccccc1` it was -5.77%; in that of `O=C(NCc1ccco1)c1ccccc1Br`, -5.82%.
Consider `O=c1ccnc(SCc2ccccc2Cl)[nH]1`, for which the inhibition is 3.49%.
As for `CCc1ccc2c(c1)[C@]1(C(=O)N2)[C@@H]2C(=O)N(Cc3ccccc3)C(=O)[C@@H]2[C@@H]2CCCN21`, the figure is 3.94%.
In the case of `CCn1nc(C)cc1C(=O)N1CCCC(C(=O)c2ccc3ccccc3c2)C1` (stereo unspecified) it was 5.72%; in that of `Cc1cccc2c1NC(=O)C21N2CCCC2C(C(=O)c2ccc3ccccc3c2)C12C(=O)Nc1ccccc12` (stereo unspecified), 21.8%; in that of `CC(C)c1cc(C(=O)N2CCCC(C(=O)c3ccc4ccccc4c3)C2)on1` (stereo unspecified), 5.22%.
In the case of `CCc1cccc2c1NC(=O)[C@]21[C@@H]2C(=O)N(Cc3ccccc3)C(=O)[C@@H]2[C@@H]2CCCN21` it was -9.59%.
For the compound `CN(C)c1ccccc1C(=O)N1CCCC(C(=O)c2ccc3ccccc3c2)C1` (stereo unspecified), the inhibition is -4.94%.
As for `Nc1nc(N2CCN(C(=O)c3ccco3)CC2)nc2ccc(Br)cc12`, the inhibition was 10.2%.
`Nc1c(Cl)ncnc1N1CCCC1`: the inhibition was -5.84%.
With `CCCCOCCCNS(=O)(=O)c1ccccc1`, the inhibition is -3.58%.
As for `Cc1cc(Nc2cccc([N+](=O)[O-])c2)c2cccc(C)c2n1`, the figure is -6.77%; as for `Cc1ccccc1C(=O)NNC1CC(=O)N(c2ccc3c(c2)OCCO3)C1=O` (stereo unspecified), -10.4%.
In the case of `O=C(COC(=O)c1ccc(O)cc1)Nc1cc(C(F)(F)F)ccc1Cl` it was 0.39%.
With `c1ccc2oc(CCc3nc4ccccc4o3)nc2c1`, the inhibition was 0.98%.
As for `CCS(=O)(=O)CCSc1nc2ccccc2o1`, the figure is 3.19%.
With `CCC(=O)c1ccc(OCCn2cnc3ccccc32)cc1`, the inhibition was 9.27%.
On to `COc1cc(NC(=O)c2ccco2)c(OC)cc1NC(=O)c1cc(OC)c(OC)c(OC)c1`, for which the inhibition is 3.83%.
In the case of `COc1ccc(NC(=O)c2ccco2)c(OC)c1` it was -9.54%; in that of `Cc1ccc(-c2nnn(CC(=O)N(CC(=O)NC3CCCCC3)c3ccc(F)c(Cl)c3)n2)o1`, 1.56%.
